Bioassay records as filed in PubChem.
Compounds with a hit are over-represented: about 11% of the library has one in this group of screens.
AmpC detergent = AmpC beta-lactamase inhibition with detergent present. P00811. AmpC hydrolysis of nitrocefin, absorbance 480 nm, 0.01% Triton. Potency, µM (titrated, usually from 114 µM), inactives show at the top dose activity change, negative = inhibition, most hits filed as inhibitors. 370,000 tested, 0.041% active. AID 485294;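 also: 0% = no-compound wells and -100% = no-enzyme wells; nearly all actives have a fitted effect of over 25% in size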
Target sequence (P00811 whole entry, looked up): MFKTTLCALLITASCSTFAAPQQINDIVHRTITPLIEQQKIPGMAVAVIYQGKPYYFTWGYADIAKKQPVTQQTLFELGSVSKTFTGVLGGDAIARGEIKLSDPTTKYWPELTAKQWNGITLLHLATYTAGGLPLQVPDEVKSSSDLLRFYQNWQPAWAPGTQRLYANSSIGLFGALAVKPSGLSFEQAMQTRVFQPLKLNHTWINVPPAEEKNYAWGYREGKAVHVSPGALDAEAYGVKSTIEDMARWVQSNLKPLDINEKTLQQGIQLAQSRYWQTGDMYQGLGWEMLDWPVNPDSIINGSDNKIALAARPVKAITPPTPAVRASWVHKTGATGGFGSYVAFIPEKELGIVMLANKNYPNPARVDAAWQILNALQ
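20 mM phosphate pH 7.0 + 0.01% (detergent screen) or 0.0001% Triton X-100; 5.3 nM AmpC reagent; cpd preinc 15 min RT; nitrocefin (800 uM stock) to start; A480 q20 s × 4 min; Activity was normalised to no-enzyme and no-compound control wells.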
Pf growth 48h = P. falciparum growth inhibition at 48 hours (one generation) | AID 504832 | P. falciparum luciferase growth in erythrocytes, 48 h | Potency, µM (highest dose often 28.7 µM), inactives show at the highest dose activity change, negative = inhibition, hits mostly inhibitors | 310,000 tested, 5.9% active
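Growth was read as firefly luciferase luminescence after a 48 h, 37 C, 5% CO2 exposure of compounds to reporter-bearing P. falciparum cultures (0.1% parasitemia, 2% hematocrit final) in Albumax-supplemented RPMI 1640.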
Pf growth 96h = P. falciparum growth inhibition at 96 hours | P. falciparum luciferase reporter growth, 96 h | 320,000 tested, 6.9% active | Potency, µM (highest dose often 28.7 µM), for the others: top-dose activity change, negative = inhibition, most hits filed as inhibitors | AID 504834
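Readout is luminescence from an integrated firefly luciferase in P. falciparum. Red cells, 2% hematocrit and 0.05% parasitemia final, were cultured with compound through two parasite generations (96 hours) at 37 C, 5% CO2.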
AmpC no deterg = inhibitors of E. coli AmpC beta-lactamase without detergent; Potency, µM (top dose mostly 57.1 µM), inactives show at the highest dose activity change, negative = inhibition, most hits filed as inhibitors; 330,000 tested, 0.52% active; AmpC nitrocefin hydrolysis, absorbance 480 nm, 0.0001% Triton; P00811;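 also: plate controls were no compound for no effect and no enzyme for full effect; nearly all actives have a fitted effect of over 20% in size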
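20 mM phosphate pH 7.0 + 0.01% (detergent screen) or 0.0001% Triton X-100; 5.3 nM AmpC reagent; cpd preinc 15 min RT; nitrocefin (800 uM stock) to start; A480 q20 s × 4 min; Activity was normalised to no-enzyme and no-compound control wells.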
HCV inhibitor = blocks hepatitis C virus. Huh7.5.1 HCVcc-Cre infection, luciferase reporter, 44 h. AID 651820. Potency, µM (doses to about 41.8 µM), for inactives: at the top dose activity change, negative = inhibition, hits mostly inhibitors. 340,000 tested, 3.4% active
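A cell-based infection assay in which seeded cells (1,000 per well) receive test compound after 4 h, are inoculated with HCVcc-Cre at approximately 0.5 moi, and are incubated 44 h before luminescence detection.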
AMA1 RON2 block = inhibitors of Plasmodium falciparum AMA1-RON2 interaction; Potency, µM (doses to about 58.2 µM), without a hit: top-dose activity change, negative = inhibition, usual class: inhibitors; AID 720542; 360,000 tested, 0.2% active; AlphaScreen AMA1-biotinylated RON2 peptide binding;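 also: 0% = vehicle wells and -100% = peptide control; nearly all actives have a fitted effect of over 45% in size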
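AMA1 (3D7) with his tag at 25 nM final met compounds first, then biotinylated RON2 peptide at 25 nM; detection used donor plus acceptor beads, 10 µg/mL apiece, read by AlphaScreen after 30 min at room temperature.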
The depositor's hits bear a star; ? = inconclusive; . = not tested or not shown; [ ] = remark or other dose. Calls follow the shape of the dose curve; as a rule, active = well fitted curve in the direction sought with a large enough effect; inconclusive = small, poorly fitted or top-dose-only effect, or another doubt; inactive = no such curve, though single readings can be large; an effect the other way counts as inactive or inconclusive. Unless noted, % is scaled to controls: 0 for no effect and ±100 for the full control effect; potency is read from the fitted curve at half-maximal effect.

SMILES	AmpC detergent	Pf growth 48h	Pf growth 96h	AmpC no deterg	HCV inhibitor	AMA1 RON2 block
CCCOc1ccc(N2C(=O)CC(N(CCOC34CC5CC(CC(C5)C3)C4)C(C)=O)C2=O)cc1 (stereo not drawn)	5%	44%	5.2µM*	73%	-5%	2%
Cc1cc2c(c(=O)o1)C1O[C@](c3ccsc3)(Cc3ccccc31)O2	?	1.9µM*	?	-35%[11.4 µM]	.	.
COC(=O)c1ccc(NC(=O)CC2C(=O)N(c3cccc(F)c3)C(=O)N2CC(C)C)cc1 (stereo not drawn)	-11%	.	.	.	.	.
CC(Oc1ccccc1)C(=O)Nc1ccc(C(=O)OCc2cc(=O)n3ccsc3n2)cc1 (stereo not drawn)	3%	.	.	.	.	.
COc1ccc(NC2c3ccccc3C(=O)N2c2cccnc2)cc1 (stereo not drawn)	1%	?	10µM*	-8%	-3%	-7%
CN(Cc1ccccc1)S(=O)(=O)c1ccc2[nH]c(=O)ccc2c1	-10%	7%	15µM*	-16%	12%	8%
Cc1cc(C)n(-c2nc(Nc3ccccc3C)nc(-n3nc(C)cc3C)n2)n1	-8%	2.3µM*	1µM*	40%	.	.
Cc1c(N=C2C=CC(=O)c3ccccc32)c(=O)n(-c2ccccc2)n1C	-1%	?	15µM*	-13%	-4%	-11%
CCN(CC)S(=O)(=O)c1ccc(C(=O)NCc2ccc3[nH]c4c(c3c2)CCCC4)cc1	-13%	?	12µM*	25µM*	?	-13%
COC(=O)C1=C(C)N(Cc2ccccc2)C(=O)N[C@H]1c1cccc(C(F)(F)F)c1	0%	?	?	-13%	0.4µM*	-9%
COc1ccc(CN(C)CC2CCCN(CCc3ccc(Cl)cc3)C2)cc1OC (stereo not drawn)	?	?	-10%	71%	10µM*	10%
O=c1c2ccccc2nc2oc3ccccc3n12	-14%	98%	13µM*	-8%	18%	-4%
COc1ccccc1CNC(=O)Cc1c[nH]c2ccccc12	2%	-14%	?	-26%	6%	-14%
O=C(CSc1nccn1Cc1ccc(F)cc1)Nc1ccc2c(c1)OCO2	-8%	.	.	.	.	.
CC1CN(CCOCCOc2ccccc2-c2ccccc2)CC(C)O1 (stereo not drawn)	-10%	?	?	109%	-13%	14µM*
CCCN(CCC)c1nc(Cl)nc(NCc2ccco2)n1	-3%	?	?	0.16µM*	?	2%
CCNc1nc(SCc2ccccc2)nc(N2CCOCC2)n1	?	-18%	2%[5.75 µM]	4%	5.6µM*	8%
CO[C@H]1C[C@@H]2CC[C@@H](C)[C@@](O)(O2)C(=O)C(=O)N2CCCC[C@H]2C(=O)O[C@H]([C@H](C)C[C@@H]2CC[C@@H](OC(=O)C(C)(CO)CO)[C@H](OC)C2)CC(=O)[C@H](C)/C=C(\C)[C@@H](O)[C@@H](OC)C(=O)[C@H](C)C[C@H](C)/C=C/C=C/C=C/1C	.	13%	-15%	.	.	.
CCOc1ccc(CNC(=O)c2ccc3c(c2)c(C)c(C)n3Cc2ccccc2)cc1OC	4%	.	.	.	.	.
CCCCOc1ccc(C(O)C(CN2CCOCC2)c2ccccc2)cc1 (stereo not drawn)	4%	?	?	110%	-7%	-8%
NS(=O)(=O)c1cccc(NC(=O)CSc2nc3ccccc3c(=O)n2CCCN2CCOCC2)c1	-7%	-5%	-27%	32µM*	12%	21%
COc1ccc(OC)c(CCNC(=O)c2c(C)oc3ncn(CC(C)C)c(=O)c23)c1	22%	.	.	.	.	.
CC(=O)Nc1cc2nn(-c3ccccc3)nc2cc1C	-12%	171%	13µM*	0%	10%	-1%
COc1ccc(-c2csc(N(CCc3ccc(OC)c(OC)c3)C(=O)COc3ccccc3)n2)cc1	1%	10µM*	11%	-6%	4%	-20%
CCOc1ccccc1N(C(=O)c1snc(C(N)=O)c1N)C(C(=O)NCc1ccccc1)c1ccc(O)cc1 (stereo not drawn)	?	12µM*	?	-33%	?	-25%
SMILES	AmpC detergent	Pf growth 48h	Pf growth 96h	AmpC no deterg	HCV inhibitor	AMA1 RON2 block
COc1ccc(CCNC(=O)c2cc3c(-c4ccc(OC)c(OC)c4)nn(C)c3s2)cc1OC	-1%	.	.	.	.	.
COCCn1c(SCC(=O)N2CCCCC2)nc2c(c1=O)SC(C)C2 (stereo not drawn)	-7%	?	?	-3%	27%	3%
C=CC[N+]1(CC#CCOC(c2ccccc2)c2ccccc2)CCOCC1	-1%	?	2.6µM*	45%	-6%	2%
COc1ccc(CNC(=O)c2cc3c(=O)[nH]c4ccccc4c3n2C)c(OC)c1	4%	.	.	.	.	.
O=C(Nc1ccccc1N1CCN(C(=O)c2ccccc2)CC1)c1ccccc1Cl	-14%	0%	?	25%	-26%	-6%
Cc1ccc(C)c(NC(=O)c2cc(=O)c3cc(C)cc(C)c3o2)c1	15%	.	.	.	.	.
CCOC(=O)c1oc2ccc(S(=O)(=O)n3nc(-c4cc(OC)c(OC)c(OC)c4)cc3N)cc2c1C	4%	13µM*	-9%	41%	-26%	-10%
CCOc1ccc(-c2nn(CC(=O)NC3CCCC3)c3c2cnc2ccc(F)cc23)cc1	21%	.	.	.	.	.
C#CCOCCOCCOCCNc1nc(N2CCOCC2)nc(N2CCN(C(=O)[C@H](Cc3ccc(O)cc3)n3cc([C@@H](N)CC(C)C)nn3)CC2)n1	9%	5.2µM*	12µM*	134%	2%	-4%
CCN(CC)c1ccc(C=Nc2ccc(N(C)C)cc2)c(O)c1	3%	?	?	-19%	?	-29%
COc1cc(Cl)c(NS(=O)(=O)c2ccc3c(c2)CC(C)N3C(=O)C2CCC2)c(OC)c1 (stereo not drawn)	20%	.	.	.	.	.
Cc1cc(C)nc(N2CCC(C(=O)NCc3cccc(C(F)(F)F)c3)CC2)n1	-6%	2%	2.1µM*	-18%	-7%	19%
COc1c(OC)c(O)c2c(=O)c(O)c(-c3ccccc3)oc2c1OC	-6%	35%	11%	-32%	-17%	26%
CCOc1ccc(C(=O)Nc2ccc(C(=O)OCc3cc(=O)n4ccsc4n3)cc2)cc1	17%	.	.	.	.	.
